# SMN2 splice up – SMN2 splice variant enhancement; HEK293 SMN2-luciferase splicing reporter, luminescence, 30-36 h; Potency, µM (doses to about 46.1 µM), inactives show top-dose activity change, positive = activation, actives largely listed as activators; actives 2.8% (n = 210,000); note: % of control where 0% means no effect; nearly all actives have a fitted effect of over 55% in size
#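 qHTS luciferase splicing reporter: luminescence rises when SMN2 exon 7 is included in transfected HEK293 cells. Compound exposure lasted 30-36 h at 37C, with 4.5 mM final sodium butyrate as control, followed by a ONE-Glo read.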
# Luc counter – counter-screen: inhibitors of Kinase-Glo firefly luciferase. Potency, µM (doses to about 38.3 µM), for inactives: at the highest dose activity change, negative = inhibition, actives largely listed as inhibitors. Kinase-Glo luciferase, ATP luminescence, 8 min. actives 0.28% (n = 200,000); note: % is set by controls: 0 for no effect and ±100 for the full control effect; nearly all actives have a fitted effect of over 60% in size
#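 Compounds were added to a substrate mix at pH 7.2 (50 mM imidazole, 10 uM ATP, within the enzyme's linear range), followed by Kinase-Glo detection reagent; luminescence was measured after 8 minutes at ambient temperature.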
# NPC1 promoter act – activates the NPC1 promoter | actives 2.4% (n = 320,000) | Huh7 NPC1 promoter luciferase reporter, 24 h | AID 485313 | Potency, µM (titrated, usually from 9.22 µM), for inactives: at the top dose activation, most hits filed as activators; note: % of control where 0% means no effect; nearly all actives have a fitted effect of over 60% in size
#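 Luciferase expression driven by the NPC1 promoter was measured in stably transfected Huh7 cells after a 24 h compound incubation, using a luciferase reagent and a luminescence read.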
# FLuc modulator – inhibits or activates purified firefly luciferase, miR-21 counter-screen | P08659 | purified FLuc, Km substrates, luminescence inhibition | Potency, µM (top dose mostly 57.5 µM), inactives show at the top dose activity change, negative = inhibition, most hits filed as inhibitors | actives 6.9% (n = 360,000) | AID 588342;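 note: plate controls were vehicle for no effect and reference inhibitor for full effect; nearly all actives have a fitted effect of over 55% in size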
# Target sequence (P08659 whole entry, looked up): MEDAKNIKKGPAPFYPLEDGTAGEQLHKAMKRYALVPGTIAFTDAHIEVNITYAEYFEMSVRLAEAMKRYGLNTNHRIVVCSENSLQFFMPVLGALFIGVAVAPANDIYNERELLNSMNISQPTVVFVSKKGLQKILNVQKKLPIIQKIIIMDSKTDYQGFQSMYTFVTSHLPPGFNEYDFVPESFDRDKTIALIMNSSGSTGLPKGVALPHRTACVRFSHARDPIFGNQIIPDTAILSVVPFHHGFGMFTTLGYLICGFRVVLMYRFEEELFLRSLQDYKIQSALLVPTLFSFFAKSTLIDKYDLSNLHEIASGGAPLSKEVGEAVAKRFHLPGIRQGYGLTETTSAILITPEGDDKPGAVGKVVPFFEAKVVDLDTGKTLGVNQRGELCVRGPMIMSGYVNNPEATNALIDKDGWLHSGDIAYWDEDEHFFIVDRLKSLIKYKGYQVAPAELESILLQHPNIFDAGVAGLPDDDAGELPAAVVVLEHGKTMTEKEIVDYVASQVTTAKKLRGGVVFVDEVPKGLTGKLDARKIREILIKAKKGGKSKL
#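 Purified P. pyralis luciferase, 10 nM final, with Km-level 10 uM D-luciferin and 10 uM ATP in 50 mM Tris acetate pH 7.5, 10 mM Mg acetate, 0.01% Tween-20, 0.05% BSA; 6-point qHTS titration about 60 µM downward; luminescence read.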
# Rab9 promoter act – Rab9 promoter activation; Huh7 Rab9 promoter-luciferase reporter, luminescence, 24 h; Potency, µM (doses to about 9.22 µM), without a hit: at the highest dose activation, negative = inhibition, usual class: activators; actives 2.8% (n = 320,000); AID 485297; note: % of control where 0% means no effect; nearly all actives have a fitted effect of over 60% in size
#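 Huh7 cells stably carrying a Rab9 promoter-luciferase reporter, 1500 cells per well in OP-MEM I with 10% FBS, treated with compound 24 hours at 37C. Luciferase activity read by luminescence after 10 minutes with Amplite reagent.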
# ELG1 genotox – induces genotoxicity in HEK293T cells with luciferase-tagged ELG1; AID 504466; Potency, µM (top dose mostly 46 µM), inactives show top-dose activity change, positive = activation, usual class: activators; HEK293T ELG1-luciferase reporter, luminescence, 16 h; actives 1.3% (n = 330,000); note: % of control where 0% means no effect; nearly all actives have a fitted effect of over 60% in size
#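 Screening used a luciferase reporter fused to human ELG1 in HEK293T cells. Luminescence was read on a CCD plate imager after 16 hr exposure and 30 min ONE-Glo incubation.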
# The depositor's hits bear a star; u = inconclusive; x = no result shown; [ ] = dose if it differs, or a comment. Rows were chosen to be rich in hits. Some 7.3% of all compounds tested hit in one or more screens of this group. Calls come from the whole dose curve; as a rule, active = well fitted curve in the direction sought with a large enough effect; inconclusive = small, poorly fitted or top-dose-only effect, or another doubt; inactive = no such curve, though single readings can be large; an effect the other way counts as inactive or inconclusive. Potency is the fitted concentration of half-maximal effect.
SMILES,SMN2 splice up,Luc counter,NPC1 promoter act,FLuc modulator,Rab9 promoter act,ELG1 genotox
COc1ccc(N(CC(=O)N/N=C/c2cccnc2)S(=O)(=O)c2ccccc2)c(OC)c1,x,x,-2.4%,4.8%,-2.7%,-3.9%
COc1ccc(OCc2cc(C(=O)NCCN3CCCc4ccccc43)no2)c(Cl)c1,x,x,23.9%,23.9µM*,4.5%,-20.2%
Cc1ccc(SCc2nc(-c3ccccn3)no2)cc1,u,3.2%,u,4.1%[2.3 µM],u,u
O=C(NNC1=NS(=O)(=O)c2ccccc21)c1ccc([N+](=O)[O-])cc1,x,x,u,1.51µM*,28.1%,15.4%
COc1cc(OC)c(C(=O)NCc2ccco2)cc1OC,x,x,-3.5%,-0.8%,1.4%,-0.2%
Cn1c(=O)n(C)c2cc(NS(=O)(=O)c3ccc(F)cc3)c(NCc3ccccc3)cc21,0.891µM*,x,x,16.9µM*,x,x
CC(C)c1nn2c(N)c(/C=C3\C=Nc4ccccc43)c(=O)nc2s1,x,x,1.3%,u,-6.1%,3.8%
O=C(Nc1ccccc1N1CCOCC1)c1cccc(Oc2ccccc2)c1,x,x,-35.1%,21.3µM*,5.7%,-10.9%
Cc1ccc(C)c(NC(=O)c2cc3ccccc3o2)c1,x,x,u,13.5µM*,3.98µM*,16.8%
Cc1cccc(N2CCN(C(=O)CS(=O)(=O)Cc3nc(-c4ccccc4F)oc3C)CC2C)c1 (stereo not given),-111.4%,-0.4%,-5.3%,0.6%,-1.3%,-5.9%
CC(=O)c1sc(N/N=C\c2ccc(Br)cc2)nc1C,u,0.3%,u,5.36µM*,u,u
COc1ccc(Cl)cc1-c1nc(N)nc(N(C)C)n1,9.3%,4.1%,1.5%,2.9%,-4.1%,-1.3%
c1ccc(-n2cnc3cc(NCc4ccccn4)ccc32)cc1,x,4.2%,u,15.1µM*,u,u
Cn1cc(Cl)c(-c2nc3ccccc3[nH]2)n1,15.8µM*,-11.0%,2.51µM*,16.9µM*,3.55µM*,10.3µM*
COc1ccc(/C=C2\C(=O)NC(=S)N2C(=O)c2ccc(F)cc2)cc1,-20.7%,1.8%,-1.1%,12µM*,-2.5%,-1.0%
COc1cc(/C=N/n2c(-c3ccccc3)n[nH]c2=S)cc(OC)c1OC,x,x,1.5%,3.0%,-3.3%,3.8%
CCCC(=O)Nc1ccc(NC(=O)c2cc3ccccc3o2)c(OC)c1,x,x,3.98µM*,u,2.51µM*,18.3%
COc1ccc(/C=N/N2C(=N)SCC2=O)cc1,x,x,u,3.38µM*,18.8%,u
O=S(=O)(Nc1ccc(-c2ccc(N3CCOCC3)nn2)cc1)c1ccc(Cl)c(Cl)c1,x,x,-4.2%,23.9µM*,0.8%,-4.9%
Cc1nc(C)c(-c2csc(Nc3ccc(S(N)(=O)=O)cc3)n2)s1,x,x,-7.9%,-3.9%,-1.6%,3.4%
Cc1ccc2oc(C(=O)Nc3cc(C)on3)c(C)c2c1,x,x,3.16µM*,0.757µM*,2.51µM*,u
COc1ccc(-c2nnc(-c3ccc(N(C)C)cc3)o2)cc1,25.0%,0.7%,x,2.13µM*,x,x
Cc1ccc(C(=O)Nc2cccc(-c3ccc(N4CCOCC4)nn3)c2)cc1[N+](=O)[O-],x,x,u,u,3.16µM*,u
CN(C)c1cccc(C(=O)NCC2CCCO2)c1 (stereo not given),28.2µM*,-1.3%,15.9%,-3.7%,26.9%,u
Cc1ccc2oc3nc(C)c(C(=O)O)cc3c(=O)c2c1,5.62µM*,4.47µM*,2.82µM*,13.5µM*,2.24µM*,24.2%
SMILES,SMN2 splice up,Luc counter,NPC1 promoter act,FLuc modulator,Rab9 promoter act,ELG1 genotox
CCN(CC)c1ccc(NC(=S)NC(=O)c2ccco2)cc1,7.94µM*,0.6%,u,15.1µM*,1.58µM*,u
CSc1ccc(C(=O)Nc2ccc(-c3nc4ccccc4s3)c(O)c2)cc1,x,x,x,-0.9%,x,x
O=C(CN1CCN(Cc2ccccc2F)C1=O)NCC1CCCO1 (stereo not given),x,x,-12.4%,5.0%,-3.0%,2.5%
O=C(/C=C/NNC(=O)c1ccccc1)c1ccccc1,1.0%,3.7%,5.2%,u,-0.7%,u
Cc1cc(C)c(OCC(=O)Nc2ccc3c(c2)OCO3)cc1C,x,5.1%,21.2%,-15.7%,27.5%,u
COCCSc1nnc(NC(=O)C2CCN(C(=O)c3ccco3)CC2)s1,x,x,-4.4%,0.8%,-6.0%,-2.6%
Brc1ccc(-c2noc(C3CCCCC3)n2)cc1,x,-0.5%,u,6.75µM*,2.82µM*,u
Cc1ccc(-n2cnc3sc(C)c(C)c3c2=O)cc1,12.6µM*,2.1%,u,u,2.51µM*,u
COc1cc(OC)cc(-c2nnc(Nc3nc4c(F)cccc4s3)o2)c1,2.3%,5.8%,5.8%,u,5.0%,-15.3%
CCNC(=S)Nc1cc(C)ccn1,u,-0.5%,0.1%,u,0.7%,9.0%
O=C(NC(C(=O)N/N=C/c1ccccc1)c1n[nH]c(=O)c2ccccc12)c1ccccc1 (stereo not given),x,x,-0.4%,19µM*,u,4.0%
CN1CCC(Oc2ccccc2Sc2ccc(C(F)(F)F)cc2)CC1,-59.3%,-3.5%,-5.9%,0.6%,-0.4%,1.8%
Cc1[nH]n(-c2ccc(S(=O)(=O)O)cc2)c(=O)c1N=Nc1ccccc1,-3.1%[9.22 µM],-4.6%[7.66 µM],x,x,x,x
O=C(Nc1ccc(Cl)cc1)c1ccco1,x,x,2.82µM*,16.9µM*,u,u
Cc1ccc(N=Nc2ccc(O)cc2)c(Br)c1,x,x,u,3.38µM*,3.16µM*,11.6µM*
Cc1ccc(/C=N/NC(=O)c2ccc3c(c2)OCCO3)s1,x,x,u,3.38µM*,u,u
Cc1ccc(/C=N/Nc2ccc3ccccc3n2)o1,1.12µM*,u,0.708µM*,0.477µM*,0.126µM*,u
Nc1nonc1-c1nc2ccccc2[nH]1,u,-0.7%,-1.4%,-4.7%,-3.2%,-0.2%
O=C(CSc1ccc(-c2nc3ccccc3[nH]2)cn1)Nc1ccc(S(=O)(=O)N2CCCC2)cc1,18.9%,-2.4%,-4.4%,4.78µM*,-2.2%,-0.8%
Cc1ccc2nc(SC(C)C(=O)N3CCCCC3)[nH]c2c1 (stereo not given),21.4%,0.2%,25.4%,u,11.7%,5.6%
O=C(COC(=O)CCc1c[nH]c2ccccc12)NCc1ccc(Cl)cc1,14.5%,1.4%,-2.6%,1.0%,4.4%,0.5%
O=C(O)CCC(=O)Nc1ccccc1C(=O)NCCc1ccccc1,u,-2.1%,u,19µM*,u,u
CC(C)NC(=S)N/N=C/c1ccc2c(c1)OCCO2,8.7%,1.9%,27.6%,6.75µM*,u,10.8%
